Laboratory results taken from PubChem BioAssay.
The source made the active and inactive calls. How the calls were made is not given here.

Assay: Brca1-Bard1 BiLC signal decrease – luminescence, single concentration, counter-screen for Mdm2/MdmX interaction inhibitor project, confirmation (AID 504668)
Conditions: Brca1/Bard1 bimolecular luciferase complementation counterscreen, at 8 µM, hits give high values

Row | SMILES | inhibition
1 | Cc1ccc(C)c(NC(=S)NC(NC(=O)/C=C/c2ccccc2)C(Cl)(Cl)Cl)c1 (configuration not stated) | 31.4% (active)
2 | C/C(=N/NC(=O)CN(c1ccccc1)S(=O)(=O)c1ccccc1)c1ccccc1O | 26.8% (active)
3 | Cc1ccc(NC(=O)c2ccccc2NS(=O)(=O)c2ccc(Cl)s2)cc1 | 28.9% (active)
4 | CCn1c(SCc2c(Cl)cccc2Cl)nc2nc3c(cc2c1=O)CCCC3 | 35.8% (active)
5 | CCCSc1nnc(NC(=O)Nc2ccc(F)cc2)s1 | 28.5% (active)
6 | CCCCC(=O)NC(c1cccs1)c1cc(Cl)c2cccnc2c1O (configuration not stated) | 28.5% (active)
7 | Oc1c(C(c2cccs2)N2CCN(c3ccccc3)CC2)ccc2cccnc12 (configuration not stated) | 23.1% (active)
8 | O=c1c2ccccc2nc(COc2ccccc2)n1/N=C/c1ccc(O)cc1O | 31% (active)
9 | COc1cc(OC)cc(C(=O)Oc2c(CN3CCOCC3)cc(Cl)c3cccnc23)c1 | 33.8% (active)
10 | O=c1c2ccccc2nc(/C=C/c2cc(Br)ccc2O)n1CCCO | 26.6% (active)
11 | O=C(C#Cc1ccccc1)Nc1cccc(F)c1 | 30.5% (active)
12 | O=C(CCl)NCc1c(Cl)cccc1-n1cccc1 | 35.6% (active)
13 | O=C(CCCN1C(=O)/C(=C\c2ccco2)SC1=S)Nc1cccc2ccccc12 | 28.5% (active)
14 | COc1cccc(/C=N/Nc2ncnc(Cl)c2N)c1O | 30.7% (active)
15 | Cc1ncc(CO)c(/C=N/Nc2ccc(C(F)(F)F)cn2)c1O | 33.8% (active)
16 | O=C(Nc1ccc(Cl)cc1)Nc1csc([N+](=O)[O-])c1 | 30.6% (active)
17 | Cc1cc(C)cc(NC(=O)CSc2ccc(-c3ccccn3)nn2)c1 | 31.7% (active)
